Screens (PubChem)
Rows were chosen to be rich in hits. Some 13% of all compounds tested hit in one or more screens of this group.
RAM inhibit = yeast RAM network inhibition; S. cerevisiae dse1pr::URA3 reporter, 5-FOA growth OD615, 2 d; analog-sensitive cbk1-as2 kinase mutant strain; inhibition, % at 50 µM; actives 1.8% (n = 190,000); AID 868;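 active means inhibition above a set limit, 3 SD over mean compound inhibition, cut at about 8.4% in these data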;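 further: inhibition rescues growth on 5-FOA so higher OD means more RAM inhibition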
WT yeast gro inh = growth inhibition of WT yeast, mitochondrial fusion screen; inhibition, % at 10 µM; actives 2.1% (n = 190,000); mitochondrial fusion phenotypic screen, WT strain; in the data active means inhibition above about 58%; tested in S. cerevisiae
CHOP inh = inhibitors of CHOP induction in ER stress response. CHO-K1 CHOP-promoter luciferase, tunicamycin-induced, 15-18 h. inhibition, % at 10 µM. actives 3.8% (n = 220,000);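 active means compounds that reduced the stress-induced luciferase reporter signal by more than about 70% of percent inhibition, limit read from the data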
L major viab = reduces viability of Leishmania major promastigotes. actives 9% (n = 200,000). AID 1063. resazurin fluorescence viability. inhibition, % at 10 µM; in the data active means inhibition above about 50%;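 further: promastigotes grown with compound for 44 hours at 28 °C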
Large screens that a line does not name were inactive.

COC(=O)c1cc(=O)nc2sccn12	none
Cc1ccc(-c2csc3ncnc(N4CCc5ccccc5C4)c23)cc1	WT yeast gro inh 66
Cc1nn(-c2ccc(F)cc2)c2sc(C(=O)N3CCCCCC3)cc12	none
Cc1ccc(-c2c[nH]c(=S)n2-c2ccccc2F)cc1	none
Cc1cc(C)c2[nH]c(=O)c(CN(Cc3ccco3)C(=S)NCC3CCCO3)cc2c1 (stereo unspecified)	L major viab 88
CC(C)(C)c1ccc(OCC(=O)NNC(=O)c2cccnc2)cc1	none
Cc1noc(C)c1COc1ccc(CC(=O)NCc2ccccc2)cc1	none
O=c1cc2c(nn1Cc1ccc(Cl)cc1Cl)-c1ccccc1CC2	WT yeast gro inh 76
COc1ccc(C(CC(=O)c2ccc(C)cc2)C(C#N)C#N)cc1OC (stereo unspecified)	L major viab 89.5
CC1CCC(C(C)C)C(OCC(O)CN2CCOCC2)C1 (stereo unspecified)	none (no result: WT yeast gro inh)
O=C(O)c1ccc(CNCc2ccc(Cl)cc2)cc1	none
FC(F)(F)c1nnc2n1N=C(c1cccs1)CS2	none
CSCCC(N=C(NS(=O)(=O)c1ccccc1)c1ccccc1)C(=O)O (stereo unspecified)	none (no result: RAM inhibit, WT yeast gro inh, L major viab)
COc1ccccc1C(N)=S	none
NC(=O)CC(NC(=O)Cc1ccc(Br)cc1)c1ccc(NC2CCCC2)c([N+](=O)[O-])c1 (stereo unspecified)	CHOP inh 83.8 (no result: RAM inhibit, WT yeast gro inh, L major viab)
COC(=O)CSc1nn(-c2ccc(F)cc2)c(=S)s1	none
CC(=O)Nc1ccc(/C=N/NC(=O)c2cc3ccccc3nc2C)cc1	none
O=C(CN(c1ccc(Br)cc1)S(=O)(=O)c1ccc(Cl)c([N+](=O)[O-])c1)NCCc1ccccc1	none
CCn1cc(C(=O)NC2CCC(C)CC2)c(=O)c2cc(S(=O)(=O)N3CCCCC3)ccc21 (stereo unspecified)	L major viab 76
CCCCNCC(O)(c1ccc(Cl)cc1)c1ccc(Cl)cc1	L major viab 90
COc1ccc(OCC(=O)Nc2sc3c(c2C(=O)NCC2CCCO2)CCC3)cc1 (stereo unspecified)	RAM inhibit 9.0
O=C(Nc1ccccc1N1CCOCC1)c1cccc([N+](=O)[O-])c1	none
O=C(Nc1cc(C(F)(F)F)ccc1N1CCOCC1)c1ccc(Cl)nc1	L major viab 100
CCOC(=O)C1(Cc2cccc(OC)c2)CCN(Cc2cc(OC)ccc2OC)CC1	none
N#Cc1nc(-c2ccccc2F)oc1NC1CCCCC1	CHOP inh 80
CC(=O)Oc1ccc(Cl)cc1/C=C/c1ccc2ccccc2n1	L major viab 55
O=[N+]([O-])c1ccc(N2CCN(C(=S)Nc3ccc(F)cc3F)CC2)cc1	none
O=[N+]([O-])c1cc([N+](=O)[O-])c2cccnc2c1Oc1ccccc1O	CHOP inh 86
Cc1cc(NC(=O)CCC(=O)N(Cc2cccs2)C(C(=O)NC2CCCC2)c2ccccc2)no1 (stereo unspecified)	L major viab 94.4
COc1ccc(CC2(CO)CCN(Cc3cnn(-c4ccccc4OC)c3)CC2)cc1	none
CCC1CCCCN1Cc1nc2c(c(=O)n(C)c(=O)n2C)n1CCC(C)C (stereo unspecified)	none (no result: RAM inhibit, WT yeast gro inh, CHOP inh)
O=C(NNc1nc2cc3c(cc2s1)OCO3)c1cccc(F)c1	L major viab 55
Oc1ccc(Br)cc1C=Nc1ccc2c3c(cccc13)CC2	RAM inhibit 10, L major viab 71
O=C(Nc1cnn(Cc2ccc(F)cc2)c1)c1cc2nc(-c3ccco3)cc(C(F)(F)F)n2n1	RAM inhibit 9.5
CCOC(=O)c1nc(-c2ccc(OC)c(OC)c2)no1	none
CCCCNC(=O)CC(C(=O)N1CCc2ccccc21)n1ccnc1 (stereo unspecified)	L major viab 88.2 (no result: WT yeast gro inh)
CCCCn1c(=O)[nH]c(=O)c2c1nc(-c1ccccc1F)n2Cc1ccccc1	none
COC(=O)C1C(=O)NCC1c1ccccc1 (stereo unspecified)	WT yeast gro inh 93.8
CC(C)=CC1C=C(C)C(C)C2C(=O)NNC(=O)C12 (stereo unspecified)	none
COc1ccc(-c2cnc3c(c2)CCC3(C#N)C#N)cc1	none
CCOC(=O)c1sc(NC(=O)CSc2n[nH]c(-c3ccc(Cl)cc3Cl)n2)c(C#N)c1C	WT yeast gro inh 58, CHOP inh 75
Cc1nn(S(=O)(=O)c2ccc(Cl)cc2)c(C)c1Sc1ccc([N+](=O)[O-])cc1	CHOP inh 85, L major viab 82
Cc1ccccc1C(=O)N/N=C1\SCC(=O)N1Cc1ccco1	none
O=C1N(Nc2ccccc2)C(c2ccc(Br)cc2)C12CCCCC2 (stereo unspecified)	CHOP inh 73
N#CCC1c2ccccc2CCN1C(=O)Nc1ccc(Cl)cc1 (stereo unspecified)	none
O=C(CNC(=O)c1ccc(N2C(=O)c3ccccc3C2=O)cc1)OCC(=O)c1cccc2ccccc12	L major viab 62.1
CC(C)C(=O)OC1CCS(=O)(=O)c2sccc21 (stereo unspecified)	none
COc1ccc(NS(=O)(=O)c2ccc(OC)c(N(C)S(=O)(=O)c3ccc(Cl)cc3)c2)cc1	L major viab 100
Cc1cccc(C2Nc3ccccc3C(=O)N2CCc2ccccc2)n1 (stereo unspecified)	none
COc1cccc(N2C(=O)CC(NNC(=O)c3cccs3)C2=O)c1 (stereo unspecified)	L major viab 63
Cc1cc(N2CCC(C)CC2)c(F)cc1[N+](=O)[O-]	none
N#Cc1nc(-c2cccc3ccccc23)oc1NCCN1CCCCC1	L major viab 100
N#CC1=C(N)Oc2ccc3ccc(O)cc3c2C1c1cccnc1 (stereo unspecified)	none
Fc1ccc2c(Cl)c(-c3nnc(-c4cccs4)o3)sc2c1	CHOP inh 91
Cc1ccccc1NC(=O)CCC(=O)OCC(=O)c1cccc([N+](=O)[O-])c1	none
CC1Cc2ccccc2N1C(=S)NC(=O)c1ccc(Cl)cc1Cl (stereo unspecified)	WT yeast gro inh 60
COc1ccc(C(CCNC(C)c2ccccc2)c2ccc(F)cc2)cc1 (stereo unspecified)	WT yeast gro inh 59, L major viab 100
Cc1ccc(-c2nnn(CC(=O)N(Cc3cccs3)C(C(=O)NC(C)(C)C)c3ccc(C)o3)n2)o1 (stereo unspecified)	CHOP inh 76
